Measured values: the supplement of paper PMC11732987, “Enantioselective OTUD7B fragment discovery through chemoproteomics screening and high-throughput optimisation” (Communications Chemistry, 2025)

How the values were obtained:
Assay in all cases: log2 ratio of Biotin-Ahx-Ub-VS probe labelling (fragment/DMSO); higher = less target engagement (more negative = stronger competition), active = hit call of the paper (q ≤ 0.05, log2 ratio ≤ -1)
Conditions in all cases: compound concentration: 200 uM; treatment time: 3 h
[1] = molecular target: T1, USP42 (UniProt Q9H9J4)
T1 sequence (whole entry): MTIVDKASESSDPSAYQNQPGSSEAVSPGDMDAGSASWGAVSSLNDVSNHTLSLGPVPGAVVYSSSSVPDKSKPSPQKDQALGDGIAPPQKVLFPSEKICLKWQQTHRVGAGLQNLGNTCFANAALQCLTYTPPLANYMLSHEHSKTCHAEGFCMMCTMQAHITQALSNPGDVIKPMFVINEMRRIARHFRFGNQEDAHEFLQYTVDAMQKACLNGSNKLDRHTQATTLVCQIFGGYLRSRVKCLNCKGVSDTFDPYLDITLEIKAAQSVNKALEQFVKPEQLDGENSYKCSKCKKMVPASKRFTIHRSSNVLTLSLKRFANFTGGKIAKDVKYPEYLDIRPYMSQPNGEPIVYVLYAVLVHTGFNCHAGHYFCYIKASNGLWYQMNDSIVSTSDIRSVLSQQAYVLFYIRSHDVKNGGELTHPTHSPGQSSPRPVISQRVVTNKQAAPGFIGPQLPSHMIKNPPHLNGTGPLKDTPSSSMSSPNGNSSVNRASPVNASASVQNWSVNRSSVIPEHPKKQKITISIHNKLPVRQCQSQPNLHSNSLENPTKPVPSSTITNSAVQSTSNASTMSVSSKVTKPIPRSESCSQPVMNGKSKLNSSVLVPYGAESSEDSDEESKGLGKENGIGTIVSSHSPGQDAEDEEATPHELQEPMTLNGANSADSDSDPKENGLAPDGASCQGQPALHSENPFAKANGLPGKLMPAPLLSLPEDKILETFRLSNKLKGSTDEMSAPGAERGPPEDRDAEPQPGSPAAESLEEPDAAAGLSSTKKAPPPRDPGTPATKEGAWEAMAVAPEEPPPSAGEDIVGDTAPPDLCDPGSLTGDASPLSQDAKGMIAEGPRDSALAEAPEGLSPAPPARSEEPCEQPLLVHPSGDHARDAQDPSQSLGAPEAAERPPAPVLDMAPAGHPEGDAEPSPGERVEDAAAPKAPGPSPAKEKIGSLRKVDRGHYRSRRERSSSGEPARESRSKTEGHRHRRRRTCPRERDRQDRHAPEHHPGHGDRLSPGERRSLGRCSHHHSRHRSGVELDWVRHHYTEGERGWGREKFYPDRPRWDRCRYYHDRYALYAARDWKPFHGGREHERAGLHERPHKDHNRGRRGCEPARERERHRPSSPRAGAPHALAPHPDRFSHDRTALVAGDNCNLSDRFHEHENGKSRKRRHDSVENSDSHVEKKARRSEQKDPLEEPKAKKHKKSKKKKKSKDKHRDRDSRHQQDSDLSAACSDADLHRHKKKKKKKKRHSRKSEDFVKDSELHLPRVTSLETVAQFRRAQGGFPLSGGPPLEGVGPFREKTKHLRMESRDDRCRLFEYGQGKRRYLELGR
Summary of the method: (§1)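 HEK293T lysate (495 µg per sample, in Tris/CHAPS/IGEPAL buffer with protease inhibitors) was treated in triplicate with fragment at 200 µM or with DMSO for 3 h. It was then treated with Biotin-Ahx-Ub-VS (0.5 µM final) for 1 h. Labelled DUBs were NeutrAvidin-enriched, digested with LysC and trypsin, and run by diaPASEF LC-MS/MS. Spectronaut label-free quantities were global-median-normalised. Values are average log2 ratios fragment/DMSO by unpaired t-test, using proteins with ≥2 unique peptides.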

[2] = molecular target: USP46 (UniProt P62068)
USP46, sequence (P62068 whole entry): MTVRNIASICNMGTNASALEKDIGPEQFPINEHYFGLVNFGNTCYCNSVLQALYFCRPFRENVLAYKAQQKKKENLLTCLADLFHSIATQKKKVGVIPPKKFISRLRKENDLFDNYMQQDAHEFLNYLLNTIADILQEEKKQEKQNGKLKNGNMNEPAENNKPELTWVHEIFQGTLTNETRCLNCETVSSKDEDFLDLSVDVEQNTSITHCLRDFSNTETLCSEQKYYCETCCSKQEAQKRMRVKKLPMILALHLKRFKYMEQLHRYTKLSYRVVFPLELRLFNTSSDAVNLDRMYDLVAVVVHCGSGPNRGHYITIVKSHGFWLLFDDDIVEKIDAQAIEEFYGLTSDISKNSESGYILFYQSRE
Summary of the method: as §1

[3] = molecular target: T2, USP47 (UniProt Q96K76)
T2 sequence (whole entry): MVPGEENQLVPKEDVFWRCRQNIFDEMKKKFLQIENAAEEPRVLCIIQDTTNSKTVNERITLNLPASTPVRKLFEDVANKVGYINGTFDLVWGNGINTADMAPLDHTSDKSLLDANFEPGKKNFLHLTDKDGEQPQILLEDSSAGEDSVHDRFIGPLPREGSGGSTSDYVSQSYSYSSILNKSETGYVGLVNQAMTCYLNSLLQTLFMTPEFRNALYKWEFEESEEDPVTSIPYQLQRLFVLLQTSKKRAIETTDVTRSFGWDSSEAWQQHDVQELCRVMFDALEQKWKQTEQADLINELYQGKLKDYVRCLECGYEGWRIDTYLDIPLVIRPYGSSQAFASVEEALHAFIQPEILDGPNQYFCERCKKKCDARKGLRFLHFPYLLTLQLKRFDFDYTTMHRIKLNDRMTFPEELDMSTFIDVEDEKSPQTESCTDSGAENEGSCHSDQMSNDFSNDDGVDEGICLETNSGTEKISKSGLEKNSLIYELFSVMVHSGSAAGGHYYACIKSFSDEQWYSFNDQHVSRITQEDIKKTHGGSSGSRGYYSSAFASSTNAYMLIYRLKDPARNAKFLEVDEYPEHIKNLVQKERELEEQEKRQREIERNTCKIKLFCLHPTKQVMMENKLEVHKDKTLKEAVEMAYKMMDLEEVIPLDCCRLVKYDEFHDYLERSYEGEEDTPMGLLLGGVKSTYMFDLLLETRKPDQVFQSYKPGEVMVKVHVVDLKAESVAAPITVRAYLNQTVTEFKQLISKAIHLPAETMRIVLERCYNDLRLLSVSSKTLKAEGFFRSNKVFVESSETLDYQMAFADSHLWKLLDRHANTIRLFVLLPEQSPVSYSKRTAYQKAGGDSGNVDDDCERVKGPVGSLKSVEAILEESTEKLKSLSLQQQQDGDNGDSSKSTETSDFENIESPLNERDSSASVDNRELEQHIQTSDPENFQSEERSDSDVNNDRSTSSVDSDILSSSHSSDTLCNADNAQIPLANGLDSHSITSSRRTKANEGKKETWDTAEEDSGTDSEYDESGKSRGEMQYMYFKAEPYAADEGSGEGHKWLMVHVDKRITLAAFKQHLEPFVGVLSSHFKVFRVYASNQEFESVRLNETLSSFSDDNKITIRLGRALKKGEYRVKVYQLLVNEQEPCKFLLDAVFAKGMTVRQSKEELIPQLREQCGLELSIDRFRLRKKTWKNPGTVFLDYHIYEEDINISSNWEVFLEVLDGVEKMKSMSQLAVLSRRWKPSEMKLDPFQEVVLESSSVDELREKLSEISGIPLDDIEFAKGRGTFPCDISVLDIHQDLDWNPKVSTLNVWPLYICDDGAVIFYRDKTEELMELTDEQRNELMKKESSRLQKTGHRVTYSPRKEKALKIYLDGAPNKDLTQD
Summary of the method: as §1

[4] = molecular target: T3, USP48 (UniProt Q86UV5)
T3 sequence (whole entry): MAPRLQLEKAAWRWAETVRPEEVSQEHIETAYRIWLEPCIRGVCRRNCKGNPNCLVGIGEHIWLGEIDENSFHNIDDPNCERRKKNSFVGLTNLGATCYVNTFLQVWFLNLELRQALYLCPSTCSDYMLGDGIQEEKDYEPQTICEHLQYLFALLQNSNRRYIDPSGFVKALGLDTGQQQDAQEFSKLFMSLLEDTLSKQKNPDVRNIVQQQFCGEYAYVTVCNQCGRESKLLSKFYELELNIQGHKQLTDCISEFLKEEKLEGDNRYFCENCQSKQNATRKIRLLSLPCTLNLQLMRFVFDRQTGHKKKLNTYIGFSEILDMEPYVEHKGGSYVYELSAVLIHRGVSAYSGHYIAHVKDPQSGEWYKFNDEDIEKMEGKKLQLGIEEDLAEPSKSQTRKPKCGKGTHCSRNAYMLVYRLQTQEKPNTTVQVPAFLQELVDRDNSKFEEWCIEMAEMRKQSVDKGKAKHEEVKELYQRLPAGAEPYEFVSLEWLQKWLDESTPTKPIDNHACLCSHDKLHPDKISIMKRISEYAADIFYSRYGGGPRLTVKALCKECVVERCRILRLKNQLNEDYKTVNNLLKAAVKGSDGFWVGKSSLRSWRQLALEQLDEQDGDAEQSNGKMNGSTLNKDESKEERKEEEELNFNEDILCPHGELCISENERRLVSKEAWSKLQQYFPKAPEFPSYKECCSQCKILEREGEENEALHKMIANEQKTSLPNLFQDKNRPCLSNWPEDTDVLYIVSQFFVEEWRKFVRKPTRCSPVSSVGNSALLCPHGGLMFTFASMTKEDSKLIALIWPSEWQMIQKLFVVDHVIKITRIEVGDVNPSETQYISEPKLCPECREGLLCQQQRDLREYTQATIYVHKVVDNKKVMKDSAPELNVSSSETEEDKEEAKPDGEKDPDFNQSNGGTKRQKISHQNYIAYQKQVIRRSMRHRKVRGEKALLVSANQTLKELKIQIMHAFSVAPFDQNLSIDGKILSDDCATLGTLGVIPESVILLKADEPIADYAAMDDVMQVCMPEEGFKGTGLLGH
Summary of the method: as §1

[5] = molecular target: T4, USP5 (UniProt P45974)
T4 sequence (whole entry): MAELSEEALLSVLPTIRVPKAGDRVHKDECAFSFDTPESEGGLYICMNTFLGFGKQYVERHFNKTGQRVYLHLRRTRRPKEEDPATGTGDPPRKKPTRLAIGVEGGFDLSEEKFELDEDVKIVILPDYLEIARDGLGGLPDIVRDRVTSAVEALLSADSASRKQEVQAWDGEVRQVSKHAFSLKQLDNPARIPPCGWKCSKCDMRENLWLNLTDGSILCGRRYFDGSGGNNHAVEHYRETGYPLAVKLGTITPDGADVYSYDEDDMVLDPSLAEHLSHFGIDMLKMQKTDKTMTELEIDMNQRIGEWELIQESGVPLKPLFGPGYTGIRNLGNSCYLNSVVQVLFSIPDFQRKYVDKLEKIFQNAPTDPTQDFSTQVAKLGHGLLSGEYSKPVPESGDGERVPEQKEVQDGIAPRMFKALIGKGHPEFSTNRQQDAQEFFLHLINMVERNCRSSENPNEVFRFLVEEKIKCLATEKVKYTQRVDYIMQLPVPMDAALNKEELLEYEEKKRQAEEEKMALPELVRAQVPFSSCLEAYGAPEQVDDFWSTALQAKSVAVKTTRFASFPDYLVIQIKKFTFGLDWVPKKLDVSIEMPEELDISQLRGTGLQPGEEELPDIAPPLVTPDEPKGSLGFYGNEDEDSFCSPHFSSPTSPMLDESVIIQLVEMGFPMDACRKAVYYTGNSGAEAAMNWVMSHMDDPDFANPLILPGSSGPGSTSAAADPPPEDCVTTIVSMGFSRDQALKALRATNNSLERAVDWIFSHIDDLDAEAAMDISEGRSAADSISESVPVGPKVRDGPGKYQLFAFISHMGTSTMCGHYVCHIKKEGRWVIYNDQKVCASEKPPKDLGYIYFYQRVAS
Summary of the method: as §1

[6] = molecular target: USP54 (UniProt Q70EL1)
Summary of the method: as §1

[7] = molecular target: USP7 (UniProt Q93009)
USP7, sequence (Q93009 whole entry, looked up): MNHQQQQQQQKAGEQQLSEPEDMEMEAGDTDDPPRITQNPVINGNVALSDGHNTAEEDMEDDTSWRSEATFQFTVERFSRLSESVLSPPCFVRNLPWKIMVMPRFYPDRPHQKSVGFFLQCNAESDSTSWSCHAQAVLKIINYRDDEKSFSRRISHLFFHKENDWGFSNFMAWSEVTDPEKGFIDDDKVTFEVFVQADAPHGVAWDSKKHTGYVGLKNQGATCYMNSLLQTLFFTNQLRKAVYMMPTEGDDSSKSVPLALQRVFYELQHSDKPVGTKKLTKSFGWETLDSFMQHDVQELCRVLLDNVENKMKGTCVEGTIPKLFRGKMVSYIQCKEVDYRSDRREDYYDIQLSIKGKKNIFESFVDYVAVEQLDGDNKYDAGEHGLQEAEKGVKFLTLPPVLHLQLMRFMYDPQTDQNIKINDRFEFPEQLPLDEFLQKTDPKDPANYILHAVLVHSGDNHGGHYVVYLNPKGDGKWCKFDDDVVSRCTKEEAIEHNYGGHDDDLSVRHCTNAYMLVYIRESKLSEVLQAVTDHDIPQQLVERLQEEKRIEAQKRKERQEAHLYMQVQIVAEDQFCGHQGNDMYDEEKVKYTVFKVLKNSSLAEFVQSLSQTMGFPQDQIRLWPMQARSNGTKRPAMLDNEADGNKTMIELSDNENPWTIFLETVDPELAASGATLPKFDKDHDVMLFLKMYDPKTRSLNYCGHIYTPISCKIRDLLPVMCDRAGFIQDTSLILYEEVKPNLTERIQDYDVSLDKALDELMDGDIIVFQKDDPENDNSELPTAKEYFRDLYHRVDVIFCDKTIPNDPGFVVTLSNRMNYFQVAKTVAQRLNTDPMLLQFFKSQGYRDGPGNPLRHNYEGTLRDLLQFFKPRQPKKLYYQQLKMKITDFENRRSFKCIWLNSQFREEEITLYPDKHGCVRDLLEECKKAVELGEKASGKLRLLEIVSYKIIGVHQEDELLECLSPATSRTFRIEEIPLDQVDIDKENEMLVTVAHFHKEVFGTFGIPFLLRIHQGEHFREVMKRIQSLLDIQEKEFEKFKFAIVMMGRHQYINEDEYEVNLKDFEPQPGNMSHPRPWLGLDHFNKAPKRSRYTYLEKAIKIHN
Summary of the method: as §1

[8] = molecular target: T5, USP8 (UniProt P40818)
T5 sequence (whole entry): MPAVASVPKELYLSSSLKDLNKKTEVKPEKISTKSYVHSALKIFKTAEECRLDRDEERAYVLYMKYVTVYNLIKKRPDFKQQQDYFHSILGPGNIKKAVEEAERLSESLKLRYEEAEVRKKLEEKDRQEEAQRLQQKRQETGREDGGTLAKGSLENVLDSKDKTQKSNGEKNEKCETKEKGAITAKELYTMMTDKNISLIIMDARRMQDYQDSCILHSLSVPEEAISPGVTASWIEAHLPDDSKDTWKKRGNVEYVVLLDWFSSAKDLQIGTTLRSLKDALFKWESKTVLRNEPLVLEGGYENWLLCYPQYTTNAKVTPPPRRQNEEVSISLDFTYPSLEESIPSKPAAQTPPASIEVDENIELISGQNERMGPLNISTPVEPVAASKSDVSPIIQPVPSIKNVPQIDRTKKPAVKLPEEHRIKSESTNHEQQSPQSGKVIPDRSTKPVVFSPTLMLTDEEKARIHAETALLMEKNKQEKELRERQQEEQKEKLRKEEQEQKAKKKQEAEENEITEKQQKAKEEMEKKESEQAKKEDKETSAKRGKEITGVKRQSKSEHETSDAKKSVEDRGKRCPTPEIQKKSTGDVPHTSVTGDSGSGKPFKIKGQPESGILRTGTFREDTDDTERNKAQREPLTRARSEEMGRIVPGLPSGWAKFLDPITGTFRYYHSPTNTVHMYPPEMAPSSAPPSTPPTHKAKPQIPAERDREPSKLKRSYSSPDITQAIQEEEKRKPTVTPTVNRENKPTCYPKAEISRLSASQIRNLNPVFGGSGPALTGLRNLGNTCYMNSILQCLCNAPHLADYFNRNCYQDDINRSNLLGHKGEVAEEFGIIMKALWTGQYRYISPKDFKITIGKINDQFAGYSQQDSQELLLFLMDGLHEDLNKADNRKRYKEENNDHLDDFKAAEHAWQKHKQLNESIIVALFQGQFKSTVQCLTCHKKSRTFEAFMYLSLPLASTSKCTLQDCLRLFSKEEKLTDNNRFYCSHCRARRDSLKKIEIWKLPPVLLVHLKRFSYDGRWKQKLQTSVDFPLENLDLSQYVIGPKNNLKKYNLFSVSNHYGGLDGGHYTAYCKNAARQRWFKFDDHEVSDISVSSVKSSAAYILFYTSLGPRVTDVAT
Summary of the method: as §1

[9] = molecular target: USP9X (UniProt Q93008)
USP9X, sequence (Q93008 whole entry): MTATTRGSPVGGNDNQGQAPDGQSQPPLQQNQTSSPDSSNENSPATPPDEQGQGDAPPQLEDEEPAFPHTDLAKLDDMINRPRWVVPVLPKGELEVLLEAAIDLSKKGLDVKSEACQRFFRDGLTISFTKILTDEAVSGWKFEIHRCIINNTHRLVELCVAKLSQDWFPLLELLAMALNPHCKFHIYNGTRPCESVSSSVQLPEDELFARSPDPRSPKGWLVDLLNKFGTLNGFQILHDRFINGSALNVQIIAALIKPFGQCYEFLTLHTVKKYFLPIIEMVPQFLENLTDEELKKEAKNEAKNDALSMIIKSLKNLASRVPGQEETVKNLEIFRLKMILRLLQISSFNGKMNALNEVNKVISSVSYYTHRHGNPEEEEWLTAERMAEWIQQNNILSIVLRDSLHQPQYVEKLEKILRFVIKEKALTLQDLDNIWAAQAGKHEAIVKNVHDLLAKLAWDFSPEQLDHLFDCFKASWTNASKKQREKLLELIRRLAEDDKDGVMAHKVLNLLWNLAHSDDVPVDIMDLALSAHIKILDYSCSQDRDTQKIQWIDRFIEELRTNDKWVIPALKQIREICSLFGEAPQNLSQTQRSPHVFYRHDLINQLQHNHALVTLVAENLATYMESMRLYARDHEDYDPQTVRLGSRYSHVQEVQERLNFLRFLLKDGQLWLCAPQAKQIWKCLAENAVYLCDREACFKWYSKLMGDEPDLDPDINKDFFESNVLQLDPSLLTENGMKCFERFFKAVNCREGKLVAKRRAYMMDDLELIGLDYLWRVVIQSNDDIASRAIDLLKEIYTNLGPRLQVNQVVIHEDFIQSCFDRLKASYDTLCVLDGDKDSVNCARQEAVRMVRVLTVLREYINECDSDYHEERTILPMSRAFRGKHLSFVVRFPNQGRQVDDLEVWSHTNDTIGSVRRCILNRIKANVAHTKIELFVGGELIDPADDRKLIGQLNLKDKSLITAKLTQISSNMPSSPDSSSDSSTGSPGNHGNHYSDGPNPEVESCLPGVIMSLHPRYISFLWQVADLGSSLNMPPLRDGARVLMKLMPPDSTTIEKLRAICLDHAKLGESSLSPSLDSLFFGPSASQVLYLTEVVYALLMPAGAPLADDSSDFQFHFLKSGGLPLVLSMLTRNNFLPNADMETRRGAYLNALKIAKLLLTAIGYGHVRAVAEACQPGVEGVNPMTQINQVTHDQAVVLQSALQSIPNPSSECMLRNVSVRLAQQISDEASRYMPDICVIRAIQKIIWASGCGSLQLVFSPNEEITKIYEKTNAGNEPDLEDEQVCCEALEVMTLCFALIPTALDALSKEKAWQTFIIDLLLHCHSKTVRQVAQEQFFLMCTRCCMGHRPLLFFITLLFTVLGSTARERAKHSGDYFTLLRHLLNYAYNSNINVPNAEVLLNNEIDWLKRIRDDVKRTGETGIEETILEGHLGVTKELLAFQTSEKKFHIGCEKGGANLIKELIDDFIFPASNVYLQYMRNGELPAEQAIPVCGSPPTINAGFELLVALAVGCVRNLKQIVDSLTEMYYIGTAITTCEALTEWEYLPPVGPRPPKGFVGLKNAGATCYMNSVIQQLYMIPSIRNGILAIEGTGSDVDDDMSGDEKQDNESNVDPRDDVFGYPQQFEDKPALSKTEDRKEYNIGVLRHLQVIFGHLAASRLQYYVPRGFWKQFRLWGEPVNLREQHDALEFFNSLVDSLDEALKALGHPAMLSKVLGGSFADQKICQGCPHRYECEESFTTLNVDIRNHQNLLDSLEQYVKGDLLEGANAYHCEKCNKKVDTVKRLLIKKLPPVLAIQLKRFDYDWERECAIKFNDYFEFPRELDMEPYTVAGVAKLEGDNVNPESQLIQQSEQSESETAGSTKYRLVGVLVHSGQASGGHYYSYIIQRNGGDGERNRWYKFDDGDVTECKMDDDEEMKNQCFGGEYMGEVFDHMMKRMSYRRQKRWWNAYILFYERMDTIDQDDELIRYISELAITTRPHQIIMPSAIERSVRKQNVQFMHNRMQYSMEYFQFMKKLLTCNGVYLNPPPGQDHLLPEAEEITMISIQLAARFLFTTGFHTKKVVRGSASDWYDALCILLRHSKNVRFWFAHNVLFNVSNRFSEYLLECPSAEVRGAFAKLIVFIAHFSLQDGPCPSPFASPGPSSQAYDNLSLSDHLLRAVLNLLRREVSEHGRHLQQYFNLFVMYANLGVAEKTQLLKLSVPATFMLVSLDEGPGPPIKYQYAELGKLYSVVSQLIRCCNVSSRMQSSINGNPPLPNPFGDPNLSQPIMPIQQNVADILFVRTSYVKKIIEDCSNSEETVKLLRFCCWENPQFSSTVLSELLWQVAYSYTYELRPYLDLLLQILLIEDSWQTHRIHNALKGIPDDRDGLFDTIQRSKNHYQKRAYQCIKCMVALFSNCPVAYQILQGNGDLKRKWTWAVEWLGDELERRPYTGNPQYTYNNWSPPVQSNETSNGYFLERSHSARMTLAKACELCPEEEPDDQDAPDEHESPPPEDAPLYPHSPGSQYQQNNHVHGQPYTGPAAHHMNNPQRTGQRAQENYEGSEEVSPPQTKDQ
Summary of the method: as §1

[10] = molecular target: UniProt O00487
UniProt O00487, sequence (O00487 whole entry): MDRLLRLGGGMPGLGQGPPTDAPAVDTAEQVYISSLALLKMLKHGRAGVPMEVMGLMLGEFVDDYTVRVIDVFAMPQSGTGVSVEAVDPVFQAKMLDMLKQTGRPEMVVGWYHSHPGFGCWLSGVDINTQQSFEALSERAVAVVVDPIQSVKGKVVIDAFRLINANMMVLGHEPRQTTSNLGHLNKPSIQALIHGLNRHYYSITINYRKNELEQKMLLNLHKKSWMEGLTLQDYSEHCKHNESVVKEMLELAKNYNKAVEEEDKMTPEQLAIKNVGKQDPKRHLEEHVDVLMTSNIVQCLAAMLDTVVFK
Summary of the method: as §1

Measured: log2 ratio of Biotin-Ahx-Ub-VS probe labelling

O=C(CCl)N1CCC(OCc2ccccc2F)CC1
inactive: [1] 0.919 | [2] 0.155 | [3] -0.138 | [4] -0.151 | [5] 0.445 | [6] -0.235 | [7] -0.391 | [8] 0.124 | [9] -0.0279 | [10] 0.075
